Hits are enriched below; roughly 19% of the tested compounds scored in any of these assays.
HepG2 viability: kills HepG2 cells in TGF-b inhibitor counter-screen; HepG2 CAGA-GFP viability, ATP luminescence, 18 h; Potency, µM (series often up to 46.1 µM), for inactives: at the highest dose activity change, negative = cytotoxicity, hits mostly cytotoxic; 410,000 compounds, 0.76% hits; AID 588856; further: potency means the concentration at half of the fitted maximal effect
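CellTiter-Glo luminescence gave cytotoxicity after 18 hours at 37 degrees C. The cells were HepG2 CAGA-GFP in 1% FBS DMEM, stimulated with 500 pg/mL TGF-beta after compound addition. %Activity was normalised to no-cell wells (complete cell-killing) and DMSO (no toxicity), and curves were fitted and classified.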
DT40 TDP1 no CPT: qHTS for Inhibitors of human tyrosyl-DNA phosphodiesterase 1 (TDP1): qHTS in cells in absence of CPT | 420,000 compounds, 15% hits | DT40 Tdp1-/- hTDP1 cells, no CPT, ATP luminescence, 48 h | Potency, µM (titrated, usually from 46.2 µM), for the others: top-dose activity change, negative = growth inhibition, usual class: inhibitors; further: potency means the concentration at half of the fitted maximal effect; on the % scale 0 is the no-effect control and ±100 the full control effect; nearly all actives have a fitted effect of over 55% in size
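Cells were dispensed at 400 per well, compounds added by pin tool, plates incubated ≥48 hr at 37 °C, then CellTiter-Glo added for 30 min at room temperature before luminescence reading. Line: DT40 Tdp1-/- complemented with hTDP1; camptothecin omitted.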
IL-1B inflam inh: blocks inflammasome-driven IL-1 beta release. 360,000 compounds, 4.7% hits. AID 743279. THP-1 LPS/ATP IL-1B secretion, AlphaLISA, 16 h; active compounds read low. activity change, % at 57.5 µM; in the data active means activity change below about -50%; inconclusive means mostly about -30% to -49%; further: on the % scale 0 is the no-effect control and ±100 the full control effect
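THP-1 cells pretreated 1 hr with compounds (up to 57.5 uM final), then stimulated with LPS (250 ng/mL final) plus ATP (1.25 mM final); secreted IL-1B measured by AlphaLISA after 16 hr, decreased signal indicating inhibition.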
TGFb SMAD3 inh: inhibitors of TGF-b signaling; AID 588855; 410,000 compounds, 1.2% hits; Potency, µM (top dose mostly 46.1 µM), inactives show at the highest dose activity, negative = inhibition, most hits filed as inhibitors; HepG2 CAGA-GFP TGF-b/SMAD3 reporter, GFP fluorescence, 18 h; TGF-beta stimulated, 500 pg/mL final; further: potency means the concentration at half of the fitted maximal effect; on the % scale 0 is the no-effect control and ±100 the full control effect; nearly all actives have a fitted effect of over 65% in size
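HEPG2 CAGA-GFP cells (1000/well, DMEM with 1% FBS) were pre-incubated 2 h at 37 degrees C, given compound by pin tool, then stimulated with TGF-beta at 500 pg/mL final for 18 h before per-cell GFP fluorescence imaging.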
DT40 TDP1 CPT: growth inhibition of DT40 Tdp1-/-;hTDP1 cells with camptothecin (screen for TDP1 inhibitors). chicken DT40 Tdp1-/-;hTDP1 cells + 20 nM CPT, ATP luminescence, 48 h. Potency, µM (doses to about 46.2 µM), for the others: at the highest dose activity change, negative = growth inhibition, most hits filed as inhibitors. 420,000 compounds, 12% hits; further: potency means the concentration at half of the fitted maximal effect; on the % scale 0 is the no-effect control and ±100 the full control effect; nearly all actives have a fitted effect of over 55% in size
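Chicken DT40 Tdp1-/- cells stably complemented with human TDP1 were seeded at 400 cells/well in medium containing 20 nM camptothecin, exposed to pin-transferred compounds, and grown at 37 °C for at least 48 hr. Viability was read as ATP luminescence.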
TDP1 inh: blocks human tyrosyl-DNA phosphodiesterase 1; recombinant TDP1, AlphaScreen DNA substrate cleavage; Potency, µM (titrated, usually from 130 µM), for the others: at the highest dose activity change, negative = inhibition, hits mostly inhibitors; 350,000 compounds, 0.28% hits; further: potency means the concentration at half of the fitted maximal effect; on the % scale 0 is the no-effect control and ±100 the full control effect; nearly all actives have a fitted effect of over 40% in size
Target sequence (Q9NUW8 whole entry, looked up): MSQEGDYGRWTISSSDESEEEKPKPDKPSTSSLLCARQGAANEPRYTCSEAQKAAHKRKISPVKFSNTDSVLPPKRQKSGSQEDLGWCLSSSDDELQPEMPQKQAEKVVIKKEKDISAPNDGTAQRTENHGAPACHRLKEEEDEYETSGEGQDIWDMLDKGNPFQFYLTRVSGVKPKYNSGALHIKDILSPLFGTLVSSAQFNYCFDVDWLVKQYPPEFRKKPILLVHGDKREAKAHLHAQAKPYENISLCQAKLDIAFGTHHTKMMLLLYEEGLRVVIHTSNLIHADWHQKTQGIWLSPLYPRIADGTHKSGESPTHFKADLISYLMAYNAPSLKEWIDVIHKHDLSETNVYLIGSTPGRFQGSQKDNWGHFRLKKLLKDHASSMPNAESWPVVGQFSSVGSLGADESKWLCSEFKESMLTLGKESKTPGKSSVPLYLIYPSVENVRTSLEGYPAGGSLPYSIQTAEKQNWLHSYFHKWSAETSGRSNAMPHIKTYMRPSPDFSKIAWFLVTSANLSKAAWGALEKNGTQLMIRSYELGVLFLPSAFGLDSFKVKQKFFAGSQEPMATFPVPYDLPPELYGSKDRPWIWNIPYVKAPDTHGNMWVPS
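Tdp1 1 nM final; 15 min RT w/ cpd; substrate 15 nM, 5 min; beads 10 ug/ml, 10 min; AlphaScreen read. Neg ctrl: no enzyme.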
* marks the source's active call; other numbers are inactive results; [ ] = another dose, or the depositor's remark. Unless noted, the call rests on the fitted dose curve; in most records, active means well fitted curve in the direction sought with a large enough effect; inconclusive means small, poorly fitted or top-dose-only effect, or another doubt; inactive means no such curve, though single readings can be large; an effect the other way counts as inactive or inconclusive.

Results for COc1ccccc1-c1ccnc(-n2ncc(C(=O)N3CCN(C(C)C)CC3)c2-c2ccco2)n1 ?
DT40 TDP1 no CPT: -10%; DT40 TDP1 CPT: 8%[9.04 µM]

What do the screens show for `S=C(NCc1ccccc1)Nc1nccs1`?
HepG2 viability: -4%; DT40 TDP1 no CPT: 4.6µM*; IL-1B inflam inh: 51; TGFb SMAD3 inh: -8%; DT40 TDP1 CPT: 5.2µM*

How did COc1cccc(NC(=O)CSc2nnc(-c3cc(C)[nH]n3)n2N)c1 do in these assays?
HepG2 viability: -1%; DT40 TDP1 no CPT: 3%; IL-1B inflam inh: 18; TGFb SMAD3 inh: 2%; DT40 TDP1 CPT: -4%; TDP1 inh: 0%

Results for Cc1cc(/C=C2\NC(=S)N(C)C2=O)ccc1N1CCCC1 ?
HepG2 viability: -21%; DT40 TDP1 no CPT: inconclusive; IL-1B inflam inh: -8; TGFb SMAD3 inh: 98%; DT40 TDP1 CPT: inconclusive; TDP1 inh: 11%

Results for NC(COCc1ccccc1)c1csc(Nc2cc(Oc3ccccc3)ncn2)n1 (configuration not stated) ?
HepG2 viability: -101%; DT40 TDP1 no CPT: 26µM*; IL-1B inflam inh: -79*; TGFb SMAD3 inh: inconclusive; DT40 TDP1 CPT: inconclusive

Results for CCOC(=O)c1c(N)n(-c2ccc(OCC)cc2)c2nc3ccccc3nc12 ?
HepG2 viability: -15%; TGFb SMAD3 inh: 15%; TDP1 inh: 0%

What do the screens show for `CC1SC(c2ccc(F)cc2)N(CCc2ccccc2)C1=O` (configuration not stated)?
HepG2 viability: -22%; DT40 TDP1 no CPT: 23µM*; IL-1B inflam inh: -5; TGFb SMAD3 inh: -4%; DT40 TDP1 CPT: 1%

How did CNS(=O)(=O)c1cccc(C(=O)OCC(=O)c2ccc3[nH]c(=O)[nH]c3c2)c1 do in these assays?
HepG2 viability: -27%; DT40 TDP1 no CPT: 1%; IL-1B inflam inh: -2; TGFb SMAD3 inh: -16%; DT40 TDP1 CPT: inconclusive; TDP1 inh: -8%

Results for COc1ccc(Cn2c(CCC(=O)Nc3cccc(Cl)c3)nc3cccnc32)cc1 ?
HepG2 viability: -21%; DT40 TDP1 no CPT: -22%; TGFb SMAD3 inh: -9%; DT40 TDP1 CPT: -13%; TDP1 inh: 4%

Results for Cc1cccc(-n2c3nc(=O)[nH]c(=O)c-3cc3ccc(Cl)cc32)c1C ?
HepG2 viability: -4%; DT40 TDP1 no CPT: 8.2µM*; TGFb SMAD3 inh: 5%; DT40 TDP1 CPT: inconclusive; TDP1 inh: 5%

Results for CCc1ccccc1NC(=O)CN1CCN(CC(=O)Nc2ccc(-c3ccccc3)cc2)CC1 ?
HepG2 viability: 2%; DT40 TDP1 no CPT: 16µM*; IL-1B inflam inh: -3; TGFb SMAD3 inh: 18%; DT40 TDP1 CPT: inconclusive; TDP1 inh: 2%[0.0935 µM]

How did Cc1cccc(CNc2ncnc3ccc(-c4ccccc4C#N)cc23)c1 do in these assays?
DT40 TDP1 no CPT: -27%; DT40 TDP1 CPT: -4%; TDP1 inh: -6%[56.1 µM]

What do the screens show for `Cc1ccc(-n2nnc(-c3nsc(NC(=O)c4ccccc4C)n3)c2C)cc1Cl`?
HepG2 viability: 2%; DT40 TDP1 no CPT: 6.5µM*; TGFb SMAD3 inh: inconclusive; DT40 TDP1 CPT: 5.2µM*; TDP1 inh: -5%

How did Cc1ccccc1-c1nc(NCc2cccnc2)c2ccccc2n1 do in these assays?
DT40 TDP1 no CPT: inconclusive; DT40 TDP1 CPT: inconclusive; TDP1 inh: -3%[56.1 µM]

How did COc1ccc2oc(=O)c(-c3cn4c(n3)sc3cc(F)ccc34)cc2c1 do in these assays?
HepG2 viability: -3%; DT40 TDP1 no CPT: 5%; TGFb SMAD3 inh: 28%; DT40 TDP1 CPT: -11%; TDP1 inh: -1%

Results for CCOC(=O)CNC(=O)c1ccc(-c2nn(C)c(=O)c3ccccc23)cc1 ?
HepG2 viability: -5%; DT40 TDP1 no CPT: -4%; TGFb SMAD3 inh: -4%; DT40 TDP1 CPT: -13%; TDP1 inh: -2%

Results for CSc1ccccc1OC1CCN(Cc2ccccc2)CC1 ?
HepG2 viability: -14%; DT40 TDP1 no CPT: inconclusive; IL-1B inflam inh: -82*; TGFb SMAD3 inh: -3%; DT40 TDP1 CPT: -10%; TDP1 inh: 3%

What do the screens show for `COCCn1c(C)cc(O)c(C(c2ccccc2OC)N2CCCCC2)c1=O` (configuration not stated)?
HepG2 viability: 1%; DT40 TDP1 no CPT: 5%; TGFb SMAD3 inh: 3%; DT40 TDP1 CPT: -1%; TDP1 inh: 3%

Source: PubChem
